EP2 mod = EP2 receptor modulators, cAMP readout, primary screen, cell-based, HTRF cAMP, PGE2 stimulation; induction, % at 25 µM; EP2-expressing cells, cAMP HTRF FRET, PGE2 co-stimulation; 260,000 compounds, 0.83% hits; Prostaglandin E2 receptor EP2 subtype (Homo sapiens), P43116; AID 940, 2007;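 active means compounds whose cAMP rise, as percent of the full-agonist control response, exceeds 60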;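 further: rat C6 glioma line stably carrying human EP2 under a CMV promoter; the protocol text gives 20 µM as final concentration; 100% = response of wells given 1 µM PGE2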
Furin inhibitor = human furin inhibitors, primary screen, biochemical, fluorescence intensity; purified furin, fluorogenic substrate cleavage; P09958; inhibition, % at 20 µM or 30 µM; 220,000 compounds, 0.061% hits; in the data active means inhibition above about 25%
Target sequence (P09958 108-714 limits assumed): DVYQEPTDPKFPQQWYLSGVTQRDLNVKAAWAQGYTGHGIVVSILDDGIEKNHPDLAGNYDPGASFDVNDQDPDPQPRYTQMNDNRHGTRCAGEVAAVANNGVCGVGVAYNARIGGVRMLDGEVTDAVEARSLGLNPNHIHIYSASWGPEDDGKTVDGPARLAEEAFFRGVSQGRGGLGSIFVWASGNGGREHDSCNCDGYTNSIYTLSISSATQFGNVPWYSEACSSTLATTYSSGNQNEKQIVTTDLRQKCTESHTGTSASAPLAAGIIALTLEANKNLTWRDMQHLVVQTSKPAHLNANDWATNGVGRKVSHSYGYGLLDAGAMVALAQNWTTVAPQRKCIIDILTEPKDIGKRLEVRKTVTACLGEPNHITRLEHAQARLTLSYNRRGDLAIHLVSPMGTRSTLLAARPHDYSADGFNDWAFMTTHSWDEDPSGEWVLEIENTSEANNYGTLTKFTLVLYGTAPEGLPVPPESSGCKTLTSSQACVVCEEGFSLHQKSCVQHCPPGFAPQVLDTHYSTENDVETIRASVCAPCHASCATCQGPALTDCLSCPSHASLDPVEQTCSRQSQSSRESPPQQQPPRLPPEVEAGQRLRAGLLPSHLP
PGE2 EP2 inh = human EP2 receptor antagonists, primary screen, TR-FRET cAMP, C6 glioma cells; 260,000 compounds, 0.52% hits; inhibition, % at 25 µM; C6 glioma cells expressing human EP2; cells stimulated with saturating PGE2; Prostaglandin E2 receptor EP2 subtype (Homo sapiens), P43116;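 active means percent inhibition above 40 after rounding to a whole number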;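 further: rat C6 glioma host cells with rolipram phosphodiesterase inhibitor present; the protocol text gives 20 µM as final concentration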
HSV replic up = enhancers of HSV replication in host cells, fold increase, host cell viability; AID 1956, 2009; maximum fold increase; HSV replication augmentation in cells; 220,000 compounds, 0.005% hits; in the data active means maximum fold increase above about 1.5; tested in PC3 cells
Wee1 stabilizer = Wee1 degradation inhibitors, primary screen, cell-based, HeLa, Wee1K328M-luciferase, luminescence. Wee1-like protein kinase (Homo sapiens), P30291. HeLa Luc-Wee1K328M stability; 100% = proteasome inhibitor MG132 effect. reporter increase, % at 5 µM. 220,000 compounds, 1.2% hits;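 active means activation above the mean of all tested compounds plus 3 SD, set per screening run, cut at about 8.8% in these data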;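 further: cells exposed to compound for 20 h before luminescence read; 0% = DMSO alone and 100% = MG132 at 30 µM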
NCF1 inh = p47phox/p22phox peptide binding inhibitors, primary screen, biochemical, uHTS, NADPH oxidase regulatory subunit; inhibition, % at 24.7 µM; fluorescence polarization, 2 h; Neutrophil cytosol factor 1 (Homo sapiens), P14598; 220,000 compounds, 0.53% hits;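 active means inhibition above about 30%, limit read from the data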;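 further: 0% = p47phox with labelled peptide and 100% = labelled peptide alone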
Wee1 degr conf = Wee1 degradation inhibitors, confirmation, cell-based, HeLa, Wee1K328M-luciferase, luminescence, triplicate. shares compounds with Wee1 stabilizer. HeLa Luc-Wee1K328M degradation; vehicle 0%, proteasome-blocked wells 100%. activation, % at 5 µM. 1,100 compounds, 4% hits; in the data active means activation above about 8.9%
* = called active by the depositor; i = inactive; nt = no result shown. Most compounds without a hit are left out; they make up all but 2.8% or so of the library.

SMILES	EP2 mod	Furin inhibitor	PGE2 EP2 inh	HSV replic up	Wee1 stabilizer	NCF1 inh	Wee1 degr conf
CCOc1ccc(-c2c(=O)n(OCc3ccccc3Br)c3ccccc3[n+]2[O-])c(OCC)c1	33	-27	18	i	-2	-9	nt
CC1CCCN(CC(O)c2ccc3c(c2)CCCN3C(=O)C2CCCC2)C1 (centres undefined)	-133	nt	4	nt	nt	nt	nt
CCOc1ccc(-c2cc(C(=O)Nc3c[nH]c4ccccc34)[nH]n2)cc1	-74	nt	7	nt	nt	nt	nt
Cc1ccc(C(=O)O)cc1NC(=S)NC(=O)c1ccc(-c2ccc(Cl)cc2)o1	89*	-6	7	i	12*	-19	1
COc1ccc(Cl)c2c1[nH]c1nc(SCc3cccnc3)nnc12	12	-13	2	i	13*	-5	-1
CC(C)c1ccc(NC(=O)N2CCC(c3nc4ccccc4[nH]3)CC2)cc1	-23	nt	3	nt	nt	nt	nt
NC(=O)c1cc(-c2ccc(Cl)cc2Cl)no1	-91	nt	21	nt	nt	nt	nt
CC(C)c1ccc(-c2nnc(N)s2)cc1	4	-11	10	i	12*	-14	3
CCn1c(=O)n(CC(=O)NCc2cccs2)c2cccnc21	-13	nt	nt	nt	nt	nt	nt
Cc1ccc2nc(-c3ccc4c(c3)NC(=O)CO4)cn2c1	-22	-21	18	i	20*	-9	5
CC(C)(C)c1ccc(/C=N/NC(=S)NCc2ccccc2)cc1	0	-19	1	i	17*	-4	0
CCC(C)N(C(=O)COC(=O)CNC(=O)c1ccccc1F)C1CCS(=O)(=O)C1 (centres undefined)	-4	-18	6	i	15*	10	-1
CCN(CC)c1ccc(/C=N/NC(=O)c2ccoc2C)cc1	-40	-10	4	i	16*	-12	0
Cc1cc2oc(C(=O)Nc3cccc(-n4cnnc4)c3)cc(=O)c2cc1C	-51	nt	9	nt	nt	nt	nt
Cc1ccc(NC(=O)CSc2nnc(CNC(=O)c3cccs3)o2)cc1	14	-17	4	i	-1	-18	nt
O=C(c1ccc(Br)o1)N1CCN(c2ccc3nnc(-c4ccccc4)n3n2)CC1	-21	1	11	i	14*	-1	5
Cc1ccc(NC(=S)NNC(=O)Nc2ccccc2)cc1	-14	-25	9	i	14*	0	4
O=C(O)CCCn1cc(NC(=O)c2cccc(F)c2)cn1	12	-17	8	i	13*	-7	0
O=C(CSc1nnc(CNC(=O)c2cccs2)o1)Nc1ccccc1	4	-16	10	nt	18*	-10	-2
CCNC(=O)C(N)Cc1c[nH]c2ccccc12 (centres undefined)	-36	nt	11	nt	nt	nt	nt
CCNC(=S)N1CCN(S(=O)(=O)c2ccc(C)c(C)c2)CC1	-19	-8	7	i	2	-5	nt
O=C(CS(=O)(=O)c1ccccc1)N1CCc2ccccc21	14	-32	6	i	12*	-10	2
Cc1cccc(NC(=O)N2CCC(c3nc4ccccc4s3)CC2)c1	-78	nt	12	nt	nt	nt	nt
CC(C)N(c1ccccc1)c1ccc(NC(=O)COC(=O)CCN2C(=O)c3cccc([N+](=O)[O-])c3C2=O)cc1	0	-19	5	i	20*	2	-1
O=C(COc1ccc(S(=O)(=O)N2CCCC2)cc1)Nc1ccc(F)c(Cl)c1	-39	nt	6	nt	nt	nt	nt
SMILES	EP2 mod	Furin inhibitor	PGE2 EP2 inh	HSV replic up	Wee1 stabilizer	NCF1 inh	Wee1 degr conf
Cc1cc(C(=O)CSc2cccc[n+]2[O-])c(C)n1-c1ccccc1	-6	-18	9	i	1	-11	nt
Cc1ccc(-c2c(C)sc3ncn(C)c(=O)c23)cc1C	10	nt	3	nt	nt	nt	nt
CN1CC(=O)N(CC(=O)NCC2CCCCC2)c2ccccc2C1=O	-11	nt	6	nt	nt	nt	nt
CC(=O)c1c(C)[nH]c(C(=O)NCc2ccco2)c1C	-8	-16	2	i	12*	-19	4
Cc1ccc(NC(=O)Cn2nnc(-c3ccccc3NC(=O)c3cccs3)n2)cc1	5	-10	29	i	14*	-11	5
Nc1ccccc1SCc1cn2ccccc2n1	-26	-4	8	i	-1	-8	nt
COC(=O)c1sccc1NC(=O)C1C2C=CC(C2)C1C(=O)O (centres undefined)	34	-32	10	i	0	-6	nt
c1ccc(-c2nnc(-c3ccccc3)o2)cc1	-33	-22	8	i	7	-57	nt
Cc1ccccc1/C=C1\CCCc2ccccc2C1=O	51	-17	6	i	1	25	nt
O=C(Nc1ccccc1)Nc1cc(OCC(F)(F)F)cc(OCC(F)(F)F)c1	-16	-7	0	i	14*	-21	2
O=C(O)CCC(=O)N1N=C(c2ccccc2)CC1c1ccc2nccnc2c1 (centres undefined)	4	-13	7	i	13*	1	0
Cn1cc(C(=O)NC2C3CC4CC(C3)CC2C4)cn1 (centres undefined)	26	-24	8	i	0	-10	nt
Clc1ccc(Nc2nc(C3CC3)cs2)cc1	6	-18	nt	nt	12*	-1	4
Cc1ccc(CN2CCN(Cc3nc4c(s3)CCCC4)CC2CCO)cc1 (centres undefined)	-30	-12	2	i	-2	-7	nt
Cc1cc(C)c2c(c1)c1n[nH]c(=S)nc1n2C	-5	nt	9	nt	nt	nt	nt
COc1ccc(-c2ccc(SCC(=O)Nc3cccc(C(C)=O)c3)nn2)cc1OC	-31	-22	10	i	12*	5	5
CCOC(=O)C(Cc1ccccc1)NC(=O)Cn1nnc(-c2ccc(SC)cc2)n1 (centres undefined)	-7	-7	7	i	13*	-15	4
C=CCn1c(N)c(C(=O)Nc2ccccc2)c2nc3ccccc3nc21	-2	-6	19	i	15*	-15	6
CC(C(=O)c1c[nH]c(C(=O)N=CN(C)C)c1)c1ncc(C(F)(F)F)cc1Cl (centres undefined)	22	-14	15	i	14*	5	2
O=C(Cn1cc(C(=O)c2ccco2)c2ccccc21)NCc1cccnc1	-7	nt	5	nt	nt	nt	nt
COc1ccc([C@@H]2CN(C(=O)c3ccc4nsnc4c3)C[C@H]2C(=O)O)cc1	7	nt	nt	nt	nt	nt	nt
NNC(=O)CNc1ccccc1Cl	24	-31	10	i	11*	-6	-1
Cc1nc(=S)c2ccccc2[nH]1	5	-14	12	i	1	-4	nt
